According to PubChem BioAssay AID493244 (The Scripps Research Institute Molecular Screening Center, 2011):
Among all 340,000 compounds or so, about 390 (0.11%) were called active. The sample holds actives, similar compounds and a random draw of the others, so the mix is not that of the screen. Values without a mark were called inactive.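 How the source made its calls: active means inhibition above the mean inhibition of all tested compounds plus 3 SD (cut at about 17% in these data); inactive means the rest.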

What follows are molecules tested against Troponin I, cardiac muscle (Homo sapiens) + Troponin T, cardiac muscle (Homo sapiens) + Troponin C, slow skeletal and cardiac muscles (Homo sapiens) (UniProt P19429+P45379+P63316) (assay: cardiac RTF calcium sensitivity inhibitors, primary screen, biochemical, IANBD-TnC fluorescence, EC70 calcium (AID 493244;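 further: assay run at fixed EC70 calcium of 1.6 mM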)). Conditions: IANBD-labeled cardiac RTF, Ca2+ fluorescence; at 7.15 µM; active compounds read high.

SMILES | inhibition
Cc1ccc(NC(=O)C(C)OC(=O)C2CC3CCCC(C2)C3=O)cc1S(=O)(=O)N1CCOCC1 (stereo not drawn) | -1.77%
Cn1c2c(c(=O)n(C)c1=O)C(c1ccc(O)cc1)Nc1ccccc1O2 (stereo not drawn) | 3.38%
Cc1cccc(N(C(=O)Cc2cccs2)C(C(=O)NC2CCCC2)c2ccsc2)c1 (stereo not drawn) | 18.7% (active)
COc1ccc2c(c1)cc1n2CCN=C1NN | -7.01%
Cc1ccc(C(=O)OCC(=O)NCc2cc(C)c(O)c(C)c2)cc1S(=O)(=O)N1CCCCC1 | 0.34%
O=C(C[n+]1cc(-c2ccc(Cl)c(Cl)c2)n2c1CCC2)c1cccs1 | 0.83%
COc1ccc(NC(=O)CC2COc3ccccc3O2)c(OC)c1 (stereo not drawn) | 17.3% (active)
CCc1noc(C)c1C(=O)Oc1ccc(N(C)S(=O)(=O)c2ccc(C)c(C)c2)cc1 | 0.79%
O=C(O)c1ccccc1N=N/C(=N/Nc1cc(S(=O)(=O)O)ccc1O)c1ccccc1 | 5.68%
Cc1nnc(NC(=O)CCC(=O)N2CCC(C)CC2)s1 | -6.77%
CCCCCCCCNS(=O)(=O)CCNC1CCCCC1 | -2.61%
Cc1cc(C)nc(Nc2n[nH]c(-c3ccccc3N)n2)n1 | 2.72%
Cc1ccc(CSc2ccc(S(=O)(=O)N3CCCCC3)cn2)cc1 | -3.54%
O=C(c1cccc(F)c1)N1CCN(c2ccc([N+](=O)[O-])c3cccnc23)CC1 | 12.4%
COc1ccc(C(F)(F)F)cc1N/C=C\c1nnnn1-c1ccc(C)cc1 | -1.14%
Cc1ccc(-c2c[n+](=O)c3c(n2[O-])CCC3)cc1 | -7.98%
COc1cccc(-n2c(=S)sc3c(=O)n(-c4ccccc4OC)c(SCC4OCCO4)nc32)c1 | -13.4%
CSCCC1NC(=O)N(CC(=O)Nc2cccc(S(=O)(=O)N3CCCCCC3)c2)C1=O (stereo not drawn) | -6.38%
COC(=O)c1cccc(N(CC(=O)NCC2CCCO2)C(=O)CCC(=O)Nc2cc(C)on2)c1 (stereo not drawn) | 17.2% (active)
CCS(=O)(=O)c1ccc(-c2cccc(NC(=O)c3ccc(Br)o3)c2)nn1 | 9.7%
CCN(CC)C(=O)[C@H]1CC(CC(=O)NCc2ccco2)C(=O)N2CCc3c([nH]c4ccccc34)[C@]12C (stereo partly drawn) | -0.12%
NC(=O)C1(Nc2ccc([N+](=O)[O-])cc2)CCCC1 | 1.13%

SMILES | inhibition
CCN1C(=O)/C(=C2\SC(N3CCCCC3)=NC2=O)c2ccccc21 | -0.1%
O=C(N/N=C/c1ccccc1O)/C(=C/c1ccccc1)CCO | -2.95%
CCCN(CCC)CCCNC(=O)CNC(=O)c1nn(-c2ccc(OC)cc2)c(=O)c2ccccc12 | 1.59%
Cc1nc2ccc(NC(=O)c3cccc(S(=O)(=O)N4CCOCC4)c3)cc2s1 | 7.38%
COc1ccc(C(C#N)(CC(=O)O)c2cnccn2)cc1OC (stereo not drawn) | 2.97%
Cc1ccc(CN2CC(C(=O)NNC(=O)Cn3ccc(C(F)(F)F)n3)CC2=O)cc1 (stereo not drawn) | -7.66%
Cc1ccc(C(=O)NCCc2nnc(SCC(=O)Nc3cccc(C(=O)O)c3)n2C)cc1 | -8.53%
CCCCOc1ccc(N(CC(=O)NCC2CCCO2)C(=O)CCC(=O)Nc2cc(C)ccn2)cc1 (stereo not drawn) | -5.97%
COc1cc(OC)cc(C(=O)NCC(=O)OCc2csc(-c3ccccc3)n2)c1 | 17.6% (active)
CCOc1ccc(-n2c(SC(C)C(=O)OC)nc3c(c2=O)SCC3)cc1 (stereo not drawn) | -6.85%
Cc1ccc(NC(=O)C2CC2)cc1S(=O)(=O)N1CCOCC1 | 5.9%
Cc1cc(CNC(=O)C2CCC(=O)N(CCc3ccc(Cl)cc3)C2)no1 (stereo not drawn) | 1.17%
NS(=O)(=O)c1cccc(NC(=O)CC23CC4CC(CC(Br)(C4)C2)C3)c1 | -5.43%
COc1ccc(NC(=O)C2COc3ccccc3O2)cc1 (stereo not drawn) | 1.47%
CC(C)(C)c1ccc(C(CC(=O)O)NS(=O)(=O)Cc2ccccc2)cc1 (stereo not drawn) | -9.83%
COc1cc(OC)cc(-c2c(-c3ccc(F)cc3)c3cc(-c4ccc5cc[nH]c5c4)ccc3n2C)c1 | 0.02%
O=C(/C(=N\O)n1cncn1)c1ccc(Br)cc1Br | -6.03%
Cc1ccsc1C(C(=O)NC1CCCCC1)N(C(=O)Cc1cccs1)C1CC1 (stereo not drawn) | -0.55%
CCC(NC(=O)c1cc(COc2ccc(F)c(F)c2)on1)c1ccncc1 (stereo not drawn) | -0.88%
O=C(CN1CCOCC1)Nc1cccc([N+](=O)[O-])c1 | -4.8%
C=CCC(CC=C)(C(N)=O)c1ccccc1 | -6.01%
Cc1ccc(NC(=O)CN(C)C(=O)c2ccc(Br)o2)cc1 | -14.7%

SMILES | inhibition
COc1ccc(NC(=O)NCc2ccc3c(c2)OCO3)c(OC)c1 | -6.62%
C[C@]12CCC(=O)C=C1C=CC1C2CC[C@@]2(C)C1CC[C@@]21CCC(=O)O1 (stereo partly drawn) | 2.44%
COc1ccccc1S(=O)(=O)NCc1ccc(C(=O)N(C)Cc2ccc(F)cc2)cc1 | 4.86%
CCOC(=O)N1CCN(Cc2nc3cc(NC(=O)CC)ccc3n2CC)CC1 | -8.27%
Cc1c(S(=O)(=O)N2CC(C)CC(C)C2)c(=O)n(C)c(=O)n1C (stereo not drawn) | -1.29%
COc1ccc(NS(=O)(=O)c2cc(NC(=O)COc3ccccc3F)ccc2OC)cc1 | -0.92%
COc1ccc(CCNC(=O)COC(=O)c2ncc(Cl)c(Cl)c2Cl)cc1OC | 4.89%
CNC(=O)COc1ccc(S(=O)(=O)Nc2ccccc2)cc1 | -0.29%
CCNC(=S)NCC | -5.85%
CC1(C)CC(=O)C=C(NCc2ccncc2)C1 | -4.04%
CC(=O)Nc1nc(N(C)C)nc(N(C)C)n1 | 2.09%
COc1ccccc1-c1n[nH]c2c1[C@H](C)CC[C@H]2C(C)C | -2.28%
COc1ccc(C)cc1S(=O)(=O)N(CC(=O)Nc1cccc([N+](=O)[O-])c1)c1ccc(C)cc1 | 0.11%
O=S(=O)(Oc1ccccc1C(=S)N1CCOCC1)c1ccc(Cl)cc1 | 1.09%
CC(Sc1nnc(COc2ccccc2)n1-c1ccccc1)C(=O)O (stereo not drawn) | 2%
CCCCCn1c(=O)c(C(=O)OCC)c(Cl)c2ccccc21 | 2.78%
Cc1ccc(S(=O)(=O)N(CC(=O)Nc2cccc([N+](=O)[O-])c2)Cc2ccc(Cl)cc2)cc1 | 18.4% (active)
C[C@]12c3[nH]c4ccc(Cl)cc4c3CCN1C(=O)[C@@H](CC(=O)NCCCn1ccnc1)C[C@@H]2C(=O)N1CCOCC1 | -5.19%
Cc1cc(S(=O)(=O)NC2CCCC2)ccc1-n1cnnn1 | -17.6%
Cc1ccc(S(=O)(=O)N(CC(=O)N2CCc3ccccc3C2)c2cccc(Cl)c2)cc1 | -9%
Cc1ccc(-n2c(=O)c(C#N)cc3c(=O)n4ccccc4nc32)cc1C | -2.12%
CCn1c(O)c(N=NC2=NC(=O)CS2)c2cc(C)ccc21 | 3.93%

SMILES | inhibition
CC(=O)c1nn(-c2cccc(C(F)(F)F)c2)c(=O)[nH]c1=O | -1.11%
O=C1C=C(c2ccc(Cl)cc2)C(=O)N1Nc1ccccc1 | -3.83%
CC(C)CC(=O)c1c[nH]c(C(=O)NCc2ccccc2)c1 | -10.5%
COc1ccccc1CCC(=O)NNC(=O)c1ccncc1 | -23.1%
Cc1c(Cl)c([N+](=O)[O-])nn1CC(=O)NCC1CCCO1 (stereo not drawn) | -4.95%
COc1cc(C(=O)N(C)Cc2cccc(OC)c2OC)ccc1OCC(=O)Nc1cccc(C(F)(F)F)c1 | 6.06%
CC1CC(C)CN(C(=O)CSc2ccsc2[N+](=O)[O-])C1 (stereo not drawn) | -12.4%
COc1ccc(S(=O)(=O)NC(C)c2ccccc2)cc1C(=O)N1CCCCC1 (stereo not drawn) | -3.2%
CCOC(=O)c1sc(N(Cc2ccccc2)C(=O)CN2C(=O)CN(C)C2=O)nc1C | -19.2%
Cc1cc(OCc2ccc(C(=O)Nc3ccc(C(=O)O)cc3)o2)ccc1Cl | 2%
CCCCn1c(=O)c(C(C)=O)c(O)c2ccccc21 | 18.1% (active)
COc1cccc2cc(C(=O)NCc3ccc(C)cc3)c(=N)oc12 | 0.64%
COc1cccc(CNC(=O)C(=O)NCCC2CCCCN2S(=O)(=O)c2ccc(C)cc2)c1 (stereo not drawn) | 18.4% (active)
N#CCCn1ncc2ccccc21 | -17%
COC(=O)C1(C)NC(c2ccccc2OC)C2C(=O)N(c3ccccc3)C(=O)C21 (stereo not drawn) | -1.37%
CC(C)C[C@H]1CN=C(Nc2ccccc2)N1CC1CCCCC1 | -2.92%
O=C1COc2ccc(C(=O)COC(=O)C3CC(O)CN3S(=O)(=O)c3ccc(Cl)cc3)cc2N1 (stereo not drawn) | -1.25%
COc1ccc(Cl)cc1NC(=O)[C@@H]1CCCN1C(=O)c1cccs1 | 5.41%
CC1(c2ccc3ccccc3c2)NC(=O)NC1=O (stereo not drawn) | -8.57%
COc1ccc(CSc2nnnn2-c2ccc(O)cc2)cc1F | -11.7%
CCCn1c(=O)c(-c2ccccc2)c(O)c2ccccc21 | -0.9%
COC(=O)Cc1c(O)ccn(Cc2cccc(C(F)(F)F)c2)c1=O | 1.28%
